Experimental data: PubChem BioAssay (NCATS)
Records with an inconclusive call do not appear. Entries that show only a call come without a potency. Values without a mark were called inactive. Calls of active or inactive are those of the source. Calls follow the shape of the dose curve; as a rule, active = well fitted curve in the direction sought with a large enough effect; inconclusive = small, poorly fitted or top-dose-only effect, or another doubt; inactive = no such curve, though single readings can be large; an effect the other way counts as inactive or inconclusive.

What was measured:
HaCat = assay: Cytotoxic Profiling of Annotated Libraries Using Quantitative High-Throughput Screening (AID 1296008); settings: Five cell lines viability, CellTiter-Glo ATP luminescence, 48-72 h; max response: active compounds read low; also: nearly all actives have a fitted effect of over 60% in size
Outline: (§1)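 Cells exposed to compounds for 48 or 72 hr at 37 degrees Celsius. Viability read as ATP-coupled luminescence with CellTiter-Glo after 10 min at room temperature.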

KB-3-1 = assay: as above; settings: Five cell lines viability, CellTiter-Glo ATP luminescence, 48-72 h; max response: active compounds read low
Outline: as §1

NIH3T3 = assay: as above; settings: Five cell lines viability, CellTiter-Glo ATP luminescence, 48-72 h; max response: active compounds read low
Outline: as §1

C33A = assay: Primary qHTS to identify gynecologic anti-cancer compounds using libraries of approved drugs and bioactive compounds (AID 1345084); settings: Gynecologic cancer cell panel viability, ATPlite luminescence, 48 h; series mostly up to 57.5 µM; also: nearly all actives have a fitted effect of over 55% in size
Outline: (§2)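 Cell viability after 48 h drug treatment, ATPlite luminescence readout; five doses.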

CAOV3 = assay: as above; settings: Gynecologic cancer cell panel viability, ATPlite luminescence, 48 h; series mostly up to 57.5 µM
Outline: as §2

CASKI = assay: as above; settings: Gynecologic cancer cell panel viability, ATPlite luminescence, 48 h; series mostly up to 57.5 µM
Outline: as §2

Es-2 = assay: as above; settings: Gynecologic cancer cell panel viability, ATPlite luminescence, 48 h; series mostly up to 57.5 µM
Outline: as §2

HeLa = assay: as above; settings: Gynecologic cancer cell panel viability, ATPlite luminescence, 48 h; series mostly up to 57.5 µM
Outline: as §2

Hek293T = assay: as above; settings: Gynecologic cancer cell panel viability, ATPlite luminescence, 48 h, control line for the selectivity index; series mostly up to 57.5 µM
Outline: as §2

JEG-3 = assay: as above; settings: Gynecologic cancer cell panel viability, ATPlite luminescence, 48 h; series mostly up to 57.5 µM
Outline: as §2

OV90 = assay: as above; settings: Gynecologic cancer cell panel viability, ATPlite luminescence, 48 h; series mostly up to 57.5 µM
Outline: as §2
Potency is read from the fitted curve at half-maximal effect.

Row | Structure (SMILES) | max response (HaCat) [%] | max response (KB-3-1) [%] | max response (NIH3T3) [%] | Potency (C33A) | Potency (CAOV3) | Potency (CASKI) | Potency (Es-2) | Potency (HeLa) | Potency (Hek293T) | Potency (JEG-3) | Potency (OV90) | outcome (KB-3-1) | Potency (HaCat) | Potency (KB-3-1) | Potency (NIH3T3)
1 | COC(=O)C1=C2Nc3ccccc3C23CCN2CCCC(C(C)O)(C1)C23 (configuration not stated) | -21.7 | 6.23 | 1.02 | inactive | inactive | inactive | inactive | inactive | inactive | inactive | inactive |  |  |  | 
2 | C=C(C)C1CCC2(C(=O)O)CCC3(C(=O)O)C(CCC4C5(C)CCC(O)C(C)(C(=O)O)C5CCC43C)C12 (configuration not stated) | 3.2 | -7.04 | 1.18 | inactive | inactive | inactive | inactive | inactive | inactive | inactive | inactive |  |  |  | 
3 | COc1ccc(CNC(=O)c2sc3nc(C)cc(C)c3c2N)cc1 | -25 | -4.88 | -5.95 | inactive | inactive | inactive | inactive | inactive | inactive | inactive | inactive |  |  |  | 
4 | CC(=O)OC[C@]12[C@H](OC(C)=O)C(=O)[C@@H]3[C@@H](OC(C)=O)[C@@]14O[C@@]3(C)COC(=O)c1cccnc1[C@@H](C)[C@H](C)C(=O)O[C@@H]([C@H](O)[C@@H]2OC(C)=O)[C@]4(C)O | -0.606 | -8.82 | -21 | inactive | inactive | inactive | inactive | inactive | inactive | inactive | inactive |  |  |  | 
5 | C[C@H](O)[C@H](O)/C=C/c1cccc(O)c1CO | -3.13 | 8.41 | -3.03 | inactive | inactive | inactive | inactive | inactive | inactive | inactive | inactive |  |  |  | 
6 | C[C@H]1O[C@@H](O[C@H]2CC[C@@]3(C)C(CC[C@]4(C)C3CC=C3C5CC(C)(C)CC[C@]5(C(=O)O)CC[C@]34C(=O)O)C2(C)C)[C@H](O)[C@@H](O)[C@@H]1O (some centres not stated) | -21.6 | 4.81 | 3.7 | inactive | inactive | inactive | inactive | inactive | inactive | inactive | inactive |  |  |  | 
7 | CC1CC(C(O)C(C)(C)O)OC2CC3(C)C4(C)CCC5C(C)(C)C(=O)CCC5(C)C4CCC3(O)C12O (configuration not stated) | 3.58 |  | 2.04 | inactive | inactive | inactive | inactive | inactive | inactive | inactive | inactive | inactive |  |  | 
8 | COc1c/c(=C2\C=c3ccccc3=N2)[nH]/c1=C\c1[nH]c(C)cc1C |  |  |  | 1.41 µM (active) | 10 µM (active) | 12.6 µM (active) | 2.51 µM (active) | 10 µM (active) | 6.31 µM (active) | 7.94 µM (active) | 2.24 µM (active) |  | 4.11 µM (active) | 2.31 µM (active) | 6.51 µM (active)
9 | Cc1cc2c(c(=O)[nH]1)OC(C(O)CC(C)C)O2 (configuration not stated) | -1.41 | -1.2 | -0.186 | inactive | inactive | inactive | inactive | inactive | inactive | inactive | inactive |  |  |  | 
10 | C=C[C@H]1C(O[C@@H]2O[C@H](CO)[C@@H](O)[C@H](O)[C@H]2O)OC=C2C(=O)N3CCc4c([nH]c5ccccc45)[C@H]3C[C@H]21 (some centres not stated) | 2.83 | 3.99 | 2.76 | inactive | inactive | inactive | inactive | inactive | inactive | inactive | inactive |  |  |  | 
11 | O=C(Nc1ccccc1)N1CCN(Cc2ccc3ccccc3n2)CC1 | -4.72 | -4.71 | 1.66 | inactive | inactive | inactive | inactive | inactive | inactive | inactive | inactive |  |  |  | 
12 | O=C(Nc1ccccc1-c1cn2c(CN3CCNCC3)csc2n1)c1ccc2ccccc2n1 | -14.7 | 2.25 | 4.15 | inactive | inactive | inactive | inactive | inactive | inactive | inactive | inactive |  |  |  | 
